Experimental findings from PubChem BioAssay (Tox21) are described below.

Inconclusive results are not listed. The source made the active and inactive calls. Unless noted, calls follow the shape of the full dose curve.

Assay [1] is described as follows: qHTS assay to identify small molecule agonists of the sonic hedgehog signaling (Shh) pathway (AID 1259368).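 Also: NIH/3T3-derived 3T3Gli1-Luc cells carrying a stable Gli1-driven firefly luciferase reporter; series mostly up to about 92 µM; nearly all actives have a fitted effect of over 15% in size.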 In short, it runs like this:
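Stable NIH/3T3 Gli1-Luc reporter clone; 24 hr cpd exposure after a 4 hr settling period; luminescence endpoint.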

Assay [2] is described as follows: qHTS assay to identify small molecule antagonists of the sonic hedgehog signaling (Shh) pathway (AID 1259369). Also: nearly all actives have a fitted effect of over 45% in size. Also: potency is read from the fitted curve at half-maximal effect. In outline:
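Gli1 transcriptional reporter (firefly Luc) in NIH/3T3 background, conditioned-medium activated. 24hr exposure, luminescence endpoint.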
In general terms: In qHTS, concentration-response curves come from the screen itself.

Assay [3] concerns the target Estrogen receptor beta (Homo sapiens) (UniProt Q92731). Description: qHTS assay to identify small molecule antagonists of the estrogen receptor beta (ER-beta) signaling pathway (AID 1259378; active = well fitted inhibition curve with a large enough effect in the signal ratio in the repeat runs, not every such curve was filed as active; the % refers to the signal ratio). In outline: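 ER-beta-UAS-bla HEK293T (GripTite) cells in 2% charcoal-stripped FBS medium were preincubated 6 hr at 37C, dosed with compound, then stimulated with 1 nM E2 (final) for 16 hr; beta-lactamase reporter read by B/G FRET fluorescence after 2 hr substrate loading.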

The nature of assay [4]: qHTS assay to identify small molecule agonists of the androgen receptor (AR) signaling pathway in the presence of an antagonist - cell viability counter screen (AID 1259379; active = well fitted curve in the direction sought with a large enough effect in the repeat runs; an effect the other way counts as inactive or inconclusive;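 also: MDA-kb2 human breast cancer cells carrying an MMTV luciferase reporter; series mostly up to about 92 µM; nearly all actives have a fitted effect of over 25% in size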). In outline:
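Counter screen for cell viability run in parallel with the AR agonist-mode luciferase assay. MDA-kb2 cells were co-treated with nilutamide (3.0uM final) and compounds, then incubated 16 hr at 37C, and CellTiter-Fluor fluorescence was measured.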

The nature of assay [5]: qHTS assay to identify small molecule agonists of the estrogen receptor beta (ER-beta) signaling pathway - cell viability counter screen (AID 1259380; active = well fitted curve in the direction sought with a large enough effect in the repeat runs; an effect the other way counts as inactive or inconclusive; also: nearly all actives have a fitted effect of over 30% in size). In outline: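 In this qHTS counter screen, HEK293T cells carrying an ER-beta/UAS beta-lactamase reporter, grown in 2% charcoal-stripped FBS, received compound for 16 hr; ATP-based CellTiter-Glo luminescence was then read after 30 min at room temperature.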

Assay [6] addresses Androgen receptor (Homo sapiens) (UniProt P10275). In words: qHTS assay to identify small molecule agonists of the androgen receptor (AR) signaling pathway in the presence of an antagonist (AID 1259381). Also: nearly all actives have a fitted effect of over 15% in size. In outline:
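AR antagonist background: nilutamide 3.0uM final. Cell line: MDA-kb2, MMTV-driven luciferase, responsive to both AR and GR. Exposure 16hr, 37C, no CO2; ONE-Glo luminescence.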

Assay [7] is described as follows: qHTS assay to identify small molecule antagonists of the estrogen receptor beta (ER-beta) signaling pathway - cell viability counter screen (AID 1259382; active = well fitted curve in the direction sought with a large enough effect in the repeat runs; an effect the other way counts as inactive or inconclusive; also: series mostly up to about 92 µM; nearly all actives have a fitted effect of over 55% in size). In outline: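 HEK293T ER-beta-UAS-bla, 2% charcoal-stripped FBS; compounds + 1nM E2 16 hr 37C; CellTiter-Glo luminescence, 30 min RT.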
Assay [8] in a line: qHTS assay to identify small molecule agonists of the estrogen receptor alpha (ER-alpha) signaling pathway in the presence of an antagonist - cell viability counter screen (AID 1259386; active = well fitted curve in the direction sought with a large enough effect in the repeat runs; an effect the other way counts as inactive or inconclusive;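 also: series mostly up to about 92 µM; cells exposed to compounds for 22 h at 37 °C before the viability read; nearly all actives have a fitted effect of over 30% in size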). In short, it runs like this:
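Steps: 5-day stripped-FBS culture; seed and incubate 24hr; add ICI-182,780 (10.0nM final); pin 15-point compound titration; incubate 22hr at 37C; add CellTiter-Fluor at 21hr; read fluorescence.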

Assay [9] deals with Progesterone receptor (Homo sapiens) (UniProt P06401). In words: qHTS assay to identify small molecule agonists of the progesterone receptor (PR) signaling pathway (AID 1346784). Also: nearly all actives have a fitted effect of over 30% in size. In outline:
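PR-UAS-bla HEK 293T cells carrying a UAS-driven beta-lactamase reporter were seeded in medium with 2% charcoal-stripped FBS, preincubated 6 hr at 37C, then exposed to compounds in DMSO for 16 hr; agonism was read by LiveBLAzer B/G FRET fluorescence.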

Assay [10] has the same target. Description: qHTS assay to identify small molecule antagonists of the progesterone receptor (PR) signaling pathway (AID 1346795; active = well fitted inhibition curve with a large enough effect in the signal ratio in the repeat runs, not every such curve was filed as active; the % refers to the signal ratio). In short, it runs like this:
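PR-UAS-bla HEK293T cells carrying a UAS-driven beta-lactamase reporter were plated in medium with 2% charcoal-stripped FBS and rested 6 hr at 37C. Compounds were added with 1 nM R5020 (final) for 16 hr, then FRET substrate loaded 2 hr at room temperature.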

Assay [11] in a line: qHTS assay to identify small molecule antagonists of the progesterone receptor (PR) signaling pathway - cell viability counter screen (AID 1346798; active = well fitted curve in the direction sought with a large enough effect in the repeat runs; an effect the other way counts as inactive or inconclusive; also: series mostly up to about 92 µM; nearly all actives have a fitted effect of over 50% in size). In short, it runs like this: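 PR-UAS-bla HEK293T cells in medium with 2% charcoal-stripped FBS were treated with compounds plus R5020 for 16 hr at 37C. Cell viability was then read by CellTiter-Glo luminescence after 30 min at room temperature in the same wells.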

Assay [12] can be described thus: qHTS assay to identify small molecule agonists of the progesterone receptor (PR) signaling pathway - cell viability counter screen (AID 1346799). Also: nearly all actives have a fitted effect of over 45% in size. In short, it runs like this: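 PR-UAS-bla HEK293T cells, 3,000 per well in medium with 2% charcoal-stripped FBS, were preincubated 6 hr at 37C, then exposed to compounds for 16 hr; viability was read as CellTiter-Glo luminescence after 30 min at room temperature.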

A short description of assay [13]: qHTS assay to identify small molecule antagonists of the TGF-beta/Smad signaling pathway - cell viability counter screen (AID 1346824; active = well fitted curve in the direction sought with a large enough effect in the repeat runs; an effect the other way counts as inactive or inconclusive; also: nearly all actives have a fitted effect of over 50% in size). In outline: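 SBE-bla HEK 293T cells were plated overnight at 37 C, then given compounds in DMSO plus TGF-beta1 (added as 0.25 ng/mL solution) for 5 hr. After the bla read, CellTiter-Glo was added to the same wells and luminescence read after 30 min at room temperature.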

The nature of assay [14]: qHTS assay to identify small molecule agonists of the TGF-beta/Smad signaling pathway - cell viability counter screen (AID 1346829; active = well fitted curve in the direction sought with a large enough effect in the repeat runs; an effect the other way counts as inactive or inconclusive; also: top concentration of the series differs between compounds; nearly all actives have a fitted effect of over 45% in size). In outline: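 HEK 293T SBE-bla line, 5 hr compound exposure at 37 C, multiplexed CellTiter-Glo viability read by luminescence.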
Assay [15] can be described thus: qHTS assay to identify small molecule agonists of the TGF-beta/Smad signaling pathway (AID 1346859; active = well fitted activation curve with a large enough effect in the signal ratio in the repeat runs, not every such curve was filed as active; the % refers to the signal ratio; also: series mostly up to about 77 µM). In short, it runs like this: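 HEK 293T cells stably carrying a beta-lactamase reporter driven by the Smad binding element were seeded overnight, exposed to DMSO-dissolved compounds for 5 hr at 37 C, 5% CO2, then loaded with FRET substrate for 2 hr at room temperature.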

The target in assay [16] is Thyrotropin-releasing hormone receptor (Homo sapiens) (UniProt P34981). Description: qHTS assay to identify small molecule antagonists of the thyrotropin-releasing hormone receptor (TRHR) signaling pathway (AID 1346877; active = well fitted inhibition curve with a large enough effect in the repeat runs, not every such curve was filed as active; also: series mostly up to about 51 µM). In outline:
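Human TRHR in HEK293 cells; inhibition of the intracellular calcium rise triggered by 1 nM TRH was followed by fluorescence over 3 min. Compounds were run at 15 concentrations, three replicates each.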

Assay [17] deals with Estrogen receptor (Homo sapiens) (UniProt P03372). In words: qHTS assay to identify small molecule agonists of the estrogen receptor alpha (ER-alpha) signaling pathway in the presence of an antagonist (AID 1259383). Also: top concentration of the series differs between compounds; nearly all actives have a fitted effect of over 15% in size. In outline: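 ER-alpha agonism measured under antagonist challenge: 10.0nM ICI-182,780 (final) plus compound, 15 concentrations, 22hr, VM7Luc4E2 ERE-luciferase cells. Read by luminescence.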

Assay [18] can be described thus: qHTS assay to identify small molecule agonists or antagonists of the thyroid stimulating hormone receptor (TSHR) signaling pathway - wild type cell line counter screen (AID 1259384). In outline: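 Wild-type HEK293 cells were plated 18 h at 37 C/5% CO2, pin-dosed with compound plus Ro20-1724 medium, held 30 min at room temperature, then given cAMP-d2 and anti-cAMP-cryptate; fluorescence was read after 1 h. Fifteen concentrations, triplicate.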

For assay [19], the target named is Thyrotropin receptor (Homo sapiens) (UniProt P16473). In words: qHTS assay to identify small molecule antagonists of the thyroid stimulating hormone receptor (TSHR) signaling pathway (AID 1259385). Also: nearly all actives have a fitted effect of over 20% in size. In outline:
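TSHR-HEK293 cells were plated and held 18 h at 37C/5% CO2, then given compound plus Ro20-1724 and stimulated with TSH at 1.5 ng/mL final. After 30 min at room temperature, cAMP was detected with cAMP-d2/anti-cAMP-cryptate (1 h) by fluorescence.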

Thyrotropin-releasing hormone receptor (Homo sapiens), sequence (P34981 whole entry, looked up): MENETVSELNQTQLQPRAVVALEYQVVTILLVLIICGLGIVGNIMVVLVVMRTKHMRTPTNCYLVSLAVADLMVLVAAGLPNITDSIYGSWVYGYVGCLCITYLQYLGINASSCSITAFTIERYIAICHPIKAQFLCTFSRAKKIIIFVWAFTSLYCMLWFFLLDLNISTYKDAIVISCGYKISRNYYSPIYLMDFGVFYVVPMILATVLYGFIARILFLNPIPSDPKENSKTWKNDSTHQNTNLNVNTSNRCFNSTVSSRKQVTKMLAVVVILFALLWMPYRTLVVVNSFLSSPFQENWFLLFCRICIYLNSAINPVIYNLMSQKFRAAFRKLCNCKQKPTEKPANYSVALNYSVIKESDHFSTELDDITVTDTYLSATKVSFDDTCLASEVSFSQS
Progesterone receptor (Homo sapiens), sequence (P06401 whole entry, looked up): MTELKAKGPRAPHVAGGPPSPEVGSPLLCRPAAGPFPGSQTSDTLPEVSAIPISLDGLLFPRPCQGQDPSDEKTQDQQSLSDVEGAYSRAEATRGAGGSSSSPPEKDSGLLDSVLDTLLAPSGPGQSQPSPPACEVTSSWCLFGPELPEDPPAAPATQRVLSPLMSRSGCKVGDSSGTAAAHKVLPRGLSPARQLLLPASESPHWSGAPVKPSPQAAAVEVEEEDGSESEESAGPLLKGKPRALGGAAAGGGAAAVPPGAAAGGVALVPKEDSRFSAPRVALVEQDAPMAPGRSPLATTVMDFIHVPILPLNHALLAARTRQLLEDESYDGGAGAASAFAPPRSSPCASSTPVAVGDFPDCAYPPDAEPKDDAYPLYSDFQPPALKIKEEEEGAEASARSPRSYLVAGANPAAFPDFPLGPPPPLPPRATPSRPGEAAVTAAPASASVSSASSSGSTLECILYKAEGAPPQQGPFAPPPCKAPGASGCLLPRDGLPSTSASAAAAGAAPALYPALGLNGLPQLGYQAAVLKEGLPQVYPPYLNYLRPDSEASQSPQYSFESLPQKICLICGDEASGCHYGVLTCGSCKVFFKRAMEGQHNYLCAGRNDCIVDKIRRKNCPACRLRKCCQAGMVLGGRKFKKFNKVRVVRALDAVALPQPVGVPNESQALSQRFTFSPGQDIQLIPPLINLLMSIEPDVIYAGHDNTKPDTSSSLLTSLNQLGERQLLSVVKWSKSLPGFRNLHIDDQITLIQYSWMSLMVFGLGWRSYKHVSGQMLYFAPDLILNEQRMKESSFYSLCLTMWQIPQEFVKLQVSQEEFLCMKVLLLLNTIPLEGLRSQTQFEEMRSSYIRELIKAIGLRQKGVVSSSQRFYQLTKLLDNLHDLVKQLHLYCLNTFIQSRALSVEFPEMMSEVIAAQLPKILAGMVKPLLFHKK
Estrogen receptor (Homo sapiens), sequence (P03372 whole entry, looked up): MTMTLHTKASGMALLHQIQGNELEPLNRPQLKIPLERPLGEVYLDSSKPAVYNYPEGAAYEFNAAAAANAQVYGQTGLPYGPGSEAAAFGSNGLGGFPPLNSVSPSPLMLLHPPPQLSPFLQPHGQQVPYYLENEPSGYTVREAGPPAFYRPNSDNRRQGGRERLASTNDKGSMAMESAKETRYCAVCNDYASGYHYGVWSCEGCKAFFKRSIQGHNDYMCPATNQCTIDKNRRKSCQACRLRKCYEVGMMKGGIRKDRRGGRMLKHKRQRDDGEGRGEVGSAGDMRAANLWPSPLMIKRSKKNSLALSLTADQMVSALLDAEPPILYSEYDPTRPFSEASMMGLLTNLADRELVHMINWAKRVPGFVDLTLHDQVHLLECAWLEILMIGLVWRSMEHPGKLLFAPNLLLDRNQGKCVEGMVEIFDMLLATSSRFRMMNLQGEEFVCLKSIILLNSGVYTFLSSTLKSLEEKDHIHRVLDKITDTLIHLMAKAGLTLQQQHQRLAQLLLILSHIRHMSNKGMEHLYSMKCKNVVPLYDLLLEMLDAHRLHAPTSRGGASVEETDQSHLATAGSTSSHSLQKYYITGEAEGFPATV
Thyrotropin receptor (Homo sapiens), sequence (P16473 whole entry, looked up): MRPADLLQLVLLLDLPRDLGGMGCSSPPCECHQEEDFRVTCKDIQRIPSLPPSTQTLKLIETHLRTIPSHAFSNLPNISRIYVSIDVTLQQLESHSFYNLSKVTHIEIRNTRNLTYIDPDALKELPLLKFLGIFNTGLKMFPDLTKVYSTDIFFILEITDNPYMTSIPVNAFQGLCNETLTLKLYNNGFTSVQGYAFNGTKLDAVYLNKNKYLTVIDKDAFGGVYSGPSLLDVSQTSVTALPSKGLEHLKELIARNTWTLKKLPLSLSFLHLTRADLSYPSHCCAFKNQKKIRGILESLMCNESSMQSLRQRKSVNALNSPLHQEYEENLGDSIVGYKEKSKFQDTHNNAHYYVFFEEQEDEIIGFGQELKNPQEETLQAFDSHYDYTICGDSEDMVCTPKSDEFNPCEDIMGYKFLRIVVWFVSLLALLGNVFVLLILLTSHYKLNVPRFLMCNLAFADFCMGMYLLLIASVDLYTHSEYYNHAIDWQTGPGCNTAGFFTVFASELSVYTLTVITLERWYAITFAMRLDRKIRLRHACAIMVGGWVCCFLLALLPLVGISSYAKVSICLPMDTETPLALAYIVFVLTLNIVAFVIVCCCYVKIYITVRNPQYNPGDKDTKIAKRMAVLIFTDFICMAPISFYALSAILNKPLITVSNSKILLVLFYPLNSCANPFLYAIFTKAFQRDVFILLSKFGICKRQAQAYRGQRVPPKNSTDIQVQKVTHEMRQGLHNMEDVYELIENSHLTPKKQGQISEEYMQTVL
Androgen receptor (Homo sapiens), sequence (P10275 whole entry, looked up): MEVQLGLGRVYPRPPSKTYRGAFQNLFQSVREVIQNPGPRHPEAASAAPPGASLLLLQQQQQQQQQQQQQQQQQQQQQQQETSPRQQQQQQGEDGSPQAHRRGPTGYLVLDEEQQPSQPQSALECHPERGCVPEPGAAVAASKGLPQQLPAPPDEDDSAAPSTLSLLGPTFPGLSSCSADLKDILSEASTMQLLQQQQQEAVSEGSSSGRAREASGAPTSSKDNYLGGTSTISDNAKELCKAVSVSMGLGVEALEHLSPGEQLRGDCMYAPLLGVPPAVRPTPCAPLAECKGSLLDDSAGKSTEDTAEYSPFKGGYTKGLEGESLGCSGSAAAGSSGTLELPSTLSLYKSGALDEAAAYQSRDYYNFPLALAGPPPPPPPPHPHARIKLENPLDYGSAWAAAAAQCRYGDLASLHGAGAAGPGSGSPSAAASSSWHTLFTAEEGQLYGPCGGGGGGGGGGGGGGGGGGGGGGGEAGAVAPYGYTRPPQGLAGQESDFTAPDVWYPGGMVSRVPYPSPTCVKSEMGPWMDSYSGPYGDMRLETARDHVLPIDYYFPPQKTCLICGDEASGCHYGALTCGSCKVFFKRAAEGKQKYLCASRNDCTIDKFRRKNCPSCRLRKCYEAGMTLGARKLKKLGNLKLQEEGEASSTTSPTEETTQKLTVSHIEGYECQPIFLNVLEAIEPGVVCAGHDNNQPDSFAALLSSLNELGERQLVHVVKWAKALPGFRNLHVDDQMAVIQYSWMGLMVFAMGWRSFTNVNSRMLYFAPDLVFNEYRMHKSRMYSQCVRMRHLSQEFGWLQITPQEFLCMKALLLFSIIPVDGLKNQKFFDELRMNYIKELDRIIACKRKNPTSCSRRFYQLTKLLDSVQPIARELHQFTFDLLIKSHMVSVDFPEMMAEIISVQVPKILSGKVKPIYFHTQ
Estrogen receptor beta (Homo sapiens), sequence (Q92731 whole entry, looked up): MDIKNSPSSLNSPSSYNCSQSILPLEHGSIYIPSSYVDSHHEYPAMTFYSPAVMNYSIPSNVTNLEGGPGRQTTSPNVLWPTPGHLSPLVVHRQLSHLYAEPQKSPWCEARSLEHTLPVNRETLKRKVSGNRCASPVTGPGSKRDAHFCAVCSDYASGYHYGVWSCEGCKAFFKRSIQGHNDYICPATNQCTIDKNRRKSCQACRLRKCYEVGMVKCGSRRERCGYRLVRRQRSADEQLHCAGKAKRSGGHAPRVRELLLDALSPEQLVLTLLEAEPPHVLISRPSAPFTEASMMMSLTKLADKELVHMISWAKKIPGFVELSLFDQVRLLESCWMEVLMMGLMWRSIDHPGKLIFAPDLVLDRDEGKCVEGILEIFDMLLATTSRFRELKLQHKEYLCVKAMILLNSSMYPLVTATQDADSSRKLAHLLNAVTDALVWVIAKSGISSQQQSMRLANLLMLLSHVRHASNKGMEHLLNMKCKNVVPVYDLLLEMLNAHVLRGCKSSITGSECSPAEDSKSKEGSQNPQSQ

As for `Cc1cc(Cl)c(C)cc1Cl`, the result in [1], in assay [3], in [7], in assay [13], in assay [14] and in assay [15] was inactive. Also, the compound was called inactive in [16]. Also, the Potency result in [2], in assay [4], in assay [5], in [6], in assay [8] and in assay [9] was “inactive” throughout. In addition, the Potency result in [10], in assay [11] and in assay [12] was “inactive” throughout.
As to `O=C(OCc1ccccc1)C(=O)OCc1ccccc1`, the result in assay [1], in assay [3], in assay [17], in [18], in assay [19] and in assay [13] was inactive. Besides, the outcome in assay [14] and in assay [15] was inactive. Besides, the Potency entry in assay [2], in assay [5], in assay [6], in assay [8], in assay [9] and in assay [11] was “inactive” each time. The Potency result in [12] was “inactive”.
For `Cc1ccccc1C(=O)Nc1ccc(C(=O)N2CCCC(N(C)C)c3ccccc32)cc1` (stereo not drawn), the outcome in [1], in assay [3], in assay [7], in [17], in [18] and in assay [13] was inactive. Further, the result in [14], in assay [15] and in assay [16] was inactive. Also, the Potency in assay [2] was 15 µM (active). In addition, the Potency entry in [4], in [8], in assay [9], in assay [10], in [11] and in assay [12] was “inactive” each time.
As for `O=P(O)(O)OP(=O)(O)O`, the compound was called inactive in assay [1], in [3], in assay [7], in [18], in assay [13] and in assay [14]. Also, the outcome in assay [15] and in assay [16] was inactive. The Potency entry in assay [2], in [4], in [5], in assay [8], in assay [9] and in [10] was “inactive” in each case. For the same compound, the Potency result in assay [11] and in assay [12] was “inactive” throughout.
Regarding `O=C1CCCC(=O)O1`, the call in assay [1], in assay [3], in [7], in assay [17], in assay [18] and in assay [19] was inactive. In addition, the outcome in assay [13], in assay [14], in assay [15] and in [16] was inactive. The Potency entry in assay [2], in assay [4], in assay [5], in assay [8], in [9] and in assay [10] was “inactive” each time. The Potency entry in assay [11] and in [12] was “inactive” throughout.
On to `CC(C(=O)O)c1ccc2c(c1)CC(=O)c1ccccc1S2` (stereo not drawn), for which the outcome in assay [1], in [7], in assay [17], in [18], in assay [13] and in assay [14] was inactive. For the same compound, the compound was called inactive in assay [15]. For the same compound, the Potency entry in [2], in assay [4], in assay [5], in [6], in [8] and in assay [9] was “inactive” each time. Besides, the Potency entry in [10], in assay [11] and in assay [12] was “inactive” each time.
On to `CCOC(=O)CC(=O)c1ccccc1`, for which the outcome in assay [1], in [3], in assay [17], in assay [18], in assay [19] and in assay [13] was inactive. Also, the outcome in assay [14], in [15] and in assay [16] was inactive. The Potency result in assay [2], in [5], in assay [8], in assay [9] and in assay [12] was “inactive” each time.
For the compound `Cc1ccc2ccc(Cl)cc2n1`, the outcome in [1], in assay [7], in [17], in [18], in [19] and in assay [13] was inactive. Also, the result in [14] and in assay [15] was inactive. The Potency result in assay [2], in assay [4], in assay [5], in assay [6], in [8] and in assay [9] was “inactive” in each case. The Potency result in [10], in [11] and in [12] was “inactive” throughout.
